NSD2 inh: NSD2 histone methyltransferase inhibitors, primary screen, biochemical, AlphaScreen, single concentration, set 2; Histone-lysine N-methyltransferase NSD2 (Homo sapiens), O96028; NSD2 peptide methylation, 120 min; inhibition, % at 12.5 µM; hit rate 0.54% among 310,000; AID 743445, 2014; in the data active = inhibition above about 50%
Target sequence (O96028 whole entry, looked up): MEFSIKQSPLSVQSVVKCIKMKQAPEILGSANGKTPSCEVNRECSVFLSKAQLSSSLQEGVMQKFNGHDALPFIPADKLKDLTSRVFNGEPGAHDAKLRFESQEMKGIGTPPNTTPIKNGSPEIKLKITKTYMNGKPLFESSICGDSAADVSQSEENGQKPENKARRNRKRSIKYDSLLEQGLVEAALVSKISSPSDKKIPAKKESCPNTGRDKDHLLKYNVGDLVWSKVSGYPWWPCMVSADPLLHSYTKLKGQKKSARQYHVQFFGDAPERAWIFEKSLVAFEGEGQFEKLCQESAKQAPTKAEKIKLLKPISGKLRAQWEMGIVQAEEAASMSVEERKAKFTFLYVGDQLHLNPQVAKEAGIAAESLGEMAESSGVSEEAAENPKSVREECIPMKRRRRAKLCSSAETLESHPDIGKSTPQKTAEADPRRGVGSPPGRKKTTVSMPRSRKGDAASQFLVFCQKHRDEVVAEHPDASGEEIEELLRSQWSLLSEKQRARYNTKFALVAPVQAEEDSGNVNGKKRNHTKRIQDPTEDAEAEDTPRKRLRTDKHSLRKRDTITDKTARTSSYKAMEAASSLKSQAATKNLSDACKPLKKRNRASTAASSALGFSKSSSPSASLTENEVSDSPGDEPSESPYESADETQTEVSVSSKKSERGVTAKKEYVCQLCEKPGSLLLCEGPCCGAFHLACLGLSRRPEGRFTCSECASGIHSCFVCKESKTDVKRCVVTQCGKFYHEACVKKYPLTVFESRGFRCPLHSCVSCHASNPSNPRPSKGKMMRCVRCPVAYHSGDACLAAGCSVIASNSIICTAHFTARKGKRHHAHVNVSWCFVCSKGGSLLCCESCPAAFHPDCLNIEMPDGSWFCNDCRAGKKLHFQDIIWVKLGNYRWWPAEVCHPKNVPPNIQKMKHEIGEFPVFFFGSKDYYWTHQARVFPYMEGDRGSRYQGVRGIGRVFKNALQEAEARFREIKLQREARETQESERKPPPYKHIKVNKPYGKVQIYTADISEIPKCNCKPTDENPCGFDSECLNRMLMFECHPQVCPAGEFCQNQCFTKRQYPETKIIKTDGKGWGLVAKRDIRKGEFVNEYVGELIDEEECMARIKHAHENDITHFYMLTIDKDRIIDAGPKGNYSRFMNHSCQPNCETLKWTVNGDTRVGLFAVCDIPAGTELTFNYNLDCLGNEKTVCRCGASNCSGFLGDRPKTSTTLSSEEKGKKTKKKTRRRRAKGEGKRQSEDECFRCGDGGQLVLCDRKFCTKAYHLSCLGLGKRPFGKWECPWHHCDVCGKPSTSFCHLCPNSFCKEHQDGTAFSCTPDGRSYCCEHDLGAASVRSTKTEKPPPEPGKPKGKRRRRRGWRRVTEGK
PAX8 inh HTS: inhibitors of PAX8-driven TPO luciferase reporter, primary screen, RMG-I cells, single concentration. SteadyGlo, 24 h. AID 652154, 2013. hit rate 1.2% among 360,000. inhibition, % at 12.6 µM;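 active = mean replicate inhibition at least 60% with every replicate also reaching 60%; inconclusive = only one of the two criteria is met; inactive = mean below 60% and not all replicates reaching 60%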;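 also: luciferase light reporting Pax8 driven TPO promoter activity; plate controls were median of neutral control wells for no effect and mitoxantrone controls for full effect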
Env fusion inh: inhibitors of HIV-1 Env-driven cell-cell fusion, primary screen, HeLa-JRFL effector, CEM21 target cells, luciferase | inhibition, % at 12.3 µM | hit rate 1.1% among 360,000;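 active = mean replicate inhibition score of at least 50 and every replicate individually at or above 50; inconclusive = only one of the two criteria met; inactive = mean below 50 and not all replicates reaching 50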;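 also: 0% = plate neutral controls and 100% = maraviroc near 300 nM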
N-glyco inh: increase of ERlucT glycosylation luciferase signal, primary screen, N-linked glycosylation inhibitor project, D54 ERlucT cells, luminescence, set 2; hit rate 0.23% among 360,000; reporter increase, % at 12.5 µM; D54 ERlucT glycosylation luciferase reporter, 24 h; percent of 100 nM tunicamycin response;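 active = mean luciferase reporter signal, scaled so untreated is 0 and the glycosylation-blocking control 100, at or above a set limit in every replicate; inconclusive = mean reaches the limit but not every replicate does; inactive = mean below the limit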;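 also: luciferase carries N-glycosylation sites so blocking glycosylation raises the light; 0% = median of neutral control wells and 100% = median of 100 nM tunicamycin wells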
Shn3 3UTR inh: reduction of Shn3 3'UTR firefly luciferase signal, primary screen, Schnurri-3 inhibitor project, cell-based, Clone20 osteoblasts, set 2; Clone20 osteoblast Shn3 3'UTR firefly luciferase, 24 h; inhibition, % at 12.5 µM; hit rate 0.52% among 360,000; AID 588674, 2011;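 active = mean inhibition of at least 75% with every replicate also reaching 75%; inconclusive = mean inhibition at least 75% but some replicate below; inactive = mean inhibition below 75%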;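 also: 0% = median of neutral control wells and 100% = pilot-screen positive control compound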
LMP1 NFkB inh: EBV LMP1-driven NF-kappaB luciferase reporter inhibitors, primary screen, cell-based, luminescence, single point. inhibition, % at 12.5 µM. hit rate 0.69% among 350,000. LMP1-induced NF-kappaB luciferase reporter cells. AID 504558, 2011; in the data active = inhibition above about 41%; inconclusive = no clear call, values can overlap the other calls;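 also: 0% = neutral control wells and 100% = reference inhibitor control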
* hit, by the source's call; ? = inconclusive; / = not tested or not shown; ! = not active in a repeat; [ ] = dose if it differs, or a comment. Compounds with a hit are over-represented: about 2.8% of the library has one in this group of screens.

SMILES | NSD2 inh | PAX8 inh HTS | Env fusion inh | N-glyco inh | Shn3 3UTR inh | LMP1 NFkB inh
CC(C)NC(=O)N1C[C@@H]2[C@H](c3ccccc31)[C@H](CO)N2C(=O)Nc1ccc(F)cc1 | / | 4 | / | / | / | /
OCCCN=c1cc(-c2ccccc2)oc2ccc(Cl)cc12 | 3 | / | / | 58* | -88 | -42
Cc1ccc(S(=O)(=O)c2nc(S(=O)(=O)c3ccccc3)sc2N2CCN(C)CC2)cc1 | 4 | 88* | 16 | -12 | 5 | -8
O=[N+]([O-])c1ccccc1C=NNC(=S)NN=Cc1ccccc1[N+](=O)[O-] | -2 | -83 | -72 | 28* | -31 | -21
COc1ccccc1-c1ccc2c(c1)[C@H]1[C@H](CCN1S(=O)(=O)c1ccccc1F)[C@@H](CO)N2 | / | 53 | / | / | / | /
Cc1ccccc1Cn1ccc(NC(=O)c2nn(C)cc2[N+](=O)[O-])n1 | 1 | 72* | 11 | 7 | 4 | -15
COc1cc(C(=O)/C=C/c2cccnc2)ccc1O | 6 | 23 | -11 | 5 | -41 | 10
O=C(Nc1ccc(F)cc1)Nc1ccc2c(c1)[C@@H]1C[C@H](CC(=O)N3CCCCC3)O[C@H](CO)[C@@H]1O2 | / | 7 | 90*[16.7 µM] | / | / | /
COc1ccc(NC(=O)Nc2ccc3c(c2)CC(=O)N([C@H](C)CO)C[C@H](C)[C@H](CN(C)Cc2ccc(Cl)c(Cl)c2)O3)cc1 | / | -9 | 36[16.7 µM] | / | / | /
O=C(Nc1cnc2ccccn2c1=O)c1ccc(Cl)cc1Cl | -11 | -34 | 17 | -20 | 16 | 44*
C[C@@H]1CN([C@H](C)CO)S(=O)(=O)c2ccc(Br)cc2O[C@@H]1CN(C)Cc1ccccc1 | / | -2 | -23[16.7 µM] | / | / | /
CC1C(=O)N(Cc2ccccc2F)c2ccccc2N1C(=O)c1c(F)cccc1F (stereo not drawn) | -2 | 18 | 13 | -5 | 53 | 4
Brc1ccccc1-c1nnc2sc(Cc3ccccc3)nn12 | 2 | / | 57* | -9 | -19 | 24
CC1C=NC(S(=O)(=O)N2CC[C@H]3[C@@H](CO)N(C)c4ccc(-c5ccccc5F)cc4[C@H]32)=N1 (stereo partly drawn) | / | -11 | / | / | / | /
CC1=C([C@H](O)c2ccccc2)[C@H](CO)n2c(=O)n(-c3ccccc3)c(=O)n2C1 | / | -21 | 0[16.7 µM] | / | / | /
Cc1cccc(C)c1N(CC(O)Cn1c2ccccc2c2ccccc21)S(C)(=O)=O (stereo not drawn) | 0 | / | 84* | -5 | 15 | -2
CCOC(=O)C1=C(CSc2nc3ccccc3s2)NC(=O)NC1c1ccc(OC)cc1 (stereo not drawn) | -4 | / | 73* | 12 | 67 | 31
C[C@@H](NC(=O)C[C@@H]1C[C@H]2c3cc(NC(=O)Nc4ccccc4F)ccc3O[C@H]2[C@@H](CO)O1)c1ccccc1 | / | -1 | 15[16.7 µM] | / | / | /
OC1C(O)C(O)C(O)C(O)C1O (stereo not drawn) | / | -4 | -18 | 0 | 4 | 91*!
C[C@H](CO)N1C[C@H](C)[C@@H](CN(C)Cc2ccccc2F)Oc2cc(C#CC3CC3)ccc2S1(=O)=O | / | / | 21[16.7 µM] | / | / | /
O=C(/C=C/c1ccccc1)c1c[nH]c2ccccc12 | -7 | -12 | -245 | -12 | -93 | -30
COC(=O)c1c(N)sc(C(=O)NCCc2ccccc2)c1C | / | 65* | 44 | -20 | 31 | 67*
Cc1ccc(S(=O)(=O)Nc2cccc3c2O[C@H](CN(C)S(=O)(=O)c2cn(C)cn2)[C@@H](C)CN([C@H](C)CO)C3=O)cc1 | / | 5 | 4[16.7 µM] | / | / | /
Cc1cccc(CS(=O)(=O)c2ncc(Cl)c(C(=O)Nc3nnc(C(C)C)s3)n2)c1 | 1 | / | / | 4 | 95* | 56*
Cc1ccc(NC(=O)c2ccc(Cl)c(S(=O)(=O)N3CCCCCC3)c2)nc1 | -2 | 15 | 61* | -6 | 24 | 23
COc1ccc(NC(=O)C(Sc2nnc(-c3ccncc3)n2-c2ccccc2C)c2ccccc2)cc1Cl (stereo not drawn) | 10 | 115* | / | 5 | -10 | -3
[N-]=[N+]=Nc1ccccc1C[C@@]1(C(=O)NCc2ccccc2)N=C(c2ccc(OCCCO)cc2)O[C@@H]1c1ccccc1N=[N+]=[N-] | / | 6 | 59*[16.7 µM] | / | / | /
